Assays:
[1] = test system: Schistosoma mansoni schistosomula (LE); assay: XTT viability relative to DMSO control; higher = more viable (less active); settings: 72 h; 10 µM
Description: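 XTT/PMS was then added for a further 24 h (72 h total) and A450 was read. % viability = (sample - heat-killed control)/(DMSO control - heat-killed control) x 100, from duplicate wells in two independent experiments.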

[2] = test system: Schistosoma mansoni schistosomula (NMRI); assay: phenotypic severity score (0-4); higher = more antischistosomal effect, active = 2 or more; settings: 10 µM
[3] = test system: Schistosoma mansoni schistosomula (Liberian); assay: drug effect (1 - score/DMSO control score) (fraction); higher = more antischistosomal effect, active = 0.5 or more; extreme values may be limits of the assay; settings: 10 µM
Procedure, shortened: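 Liberian-strain Schistosoma mansoni schistosomula, mechanically transformed from cercariae and pre-incubated at least 12 h, were exposed in duplicate (50 per well, flat-bottom 96-well plates) to 10 µM compound in Medium 199 with 5% FCS at 37 °C, 5% CO2, with 0.1% DMSO control wells. Wells were scored visually (10×) at 24, 48 and 72 h on a quarter-point scale from 3 (normal) to 0 (dead). Drug effect was derived from the mean test-well score relative to the mean DMSO-control score. Negative values were set to zero, and plates were valid only if control wells averaged at least 2.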
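For phenotypic severity score (0-4) in this document: visual microscopic scoring of shape, motility and density changes versus 0.5% DMSO solvent controls, one point per descriptor, degeneracy or death scored 4, mean of duplicate wells.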

SMILES | XTT viability [1] [%] | phenotypic severity score ([2]; 24 h) | phenotypic severity score ([2]; 48 h) | phenotypic severity score ([2]; 72 h) | drug effect ([3]; 24 h) | drug effect ([3]; 48 h) | drug effect ([3]; 72 h)
CCOc1ccccc1NC(C)C(=O)Nc1cc(C(F)(F)F)ccc1N1CCOCC1 (centres undefined) | 96 | 0 (inactive) | 0 (inactive) | 0 (inactive) | 0.15 (inactive) | 0.167 (inactive) | 0.312 (inactive)
CCOc1ccccc1C(=O)Nc1cccc(-c2nc3ncccn3c2C)c1 | 107 | 0 (inactive) | 0 (inactive) | 0 (inactive) | 0.0811 (inactive) | 0.389 (inactive) | 0.625 (active)
O=C(Nc1nc(-c2ccccn2)cs1)C1CC1c1ccccc1F (centres undefined) | 71.7 | 0 (inactive) | 0 (inactive) | 0 (inactive) | 0.182 (inactive) | 0.3 (inactive) | 0.127 (inactive)
CS(=O)(=O)N1CCC(Cn2nc(Cc3cccc4ccccc34)c3c(N)ncnc32)CC1 | 122 | 0 (inactive) | 0 (inactive) | 0 (inactive) | 0.1 (inactive) | 0.568 (active) | 0.636 (active)
O=C(Nc1ccnc(-c2cccnc2)n1)c1cc(C(F)(F)F)cc(C(F)(F)F)c1 | 91 | 0 (inactive) | 0 (inactive) | 0 (inactive) | 0.1 (inactive) | 0.0811 (inactive) | 0.111 (inactive)
Cc1nc(-c2ccccn2)nc(NCCc2ccc(S(C)(=O)=O)cc2)c1Cl | 66.9 | 0 (inactive) | 4 (active) | 4 (active) | 0.135 (inactive) | 0.167 (inactive) | 0.5 (active)
O=C(c1ccco1)N(CCCn1ccnc1)c1nc2c(Cl)cccc2s1 | 46.4 | 0 (inactive) | 0 (inactive) | 0 (inactive) | 0.0909 (inactive) | 0.4 (inactive) | 0.4 (inactive)
COc1ccc(Nc2ccccc2NC(=O)c2ccc(O)nc2)cc1 | 176 | 0 (inactive) | 0 (inactive) | 0 (inactive) | 0.182 (inactive) | 0.45 (inactive) | 0.4 (inactive)
CC1(C)Cc2c(c(N3CCOCC3)nc3snc(Br)c23)CO1 | 71.5 | 0 (inactive) | 0 (inactive) | 0 (inactive) | 0.0455 (inactive) | 0.1 (inactive) | 0.105 (inactive)
c1ccc(-c2cc(N3CCCCC3)c3ccccc3n2)nc1 | 59.9 | 1 (inactive) | 0 (inactive) | 1 (inactive) | 0.15 (inactive) | 0.243 (inactive) | 0.389 (inactive)
CCOc1ccc(-c2nc(NC(=O)CS(=O)(=O)c3ccccc3)sc2C)cc1 | 61.8 | 0 (inactive) | 0 (inactive) | 1 (inactive) | 0.1 (inactive) | 0.0811 (inactive) | 0.111 (inactive)
CS(=O)(=O)c1ccc(C(=O)N(CC2CCCO2)c2nc3ccccc3s2)cc1[N+](=O)[O-] (centres undefined) | -7.96 | 4 (active) | 4 (active) | 4 (active) | 1 (active) | 1 (active) | 1 (active)
c1ccc(Oc2ccc(-c3cc(CN4CCOCC4)[nH]n3)cc2)cc1 | 85.9 | 0 (inactive) | 0 (inactive) | 0 (inactive) | 0.0455 (inactive) | 0.05 (inactive) | 0.158 (inactive)
CN1CCN(S(=O)(=O)c2ccc(-c3ccc4c(Nc5ccc6nn[nH]c6c5)ccnc4c3)cc2)CC1 | 152 | 0 (inactive) | 0 (inactive) | 0 (inactive) | 0.1 (inactive) | 0.135 (inactive) | 0.0909 (inactive)
C[C@H](c1ccc2c(c1)CCCC2)N(C)c1ncc2c(N)nc(N)nc2n1 | 39.1 | 0 (inactive) | 0 (inactive) | 0 (inactive) | 0.2 (inactive) | 0.278 (inactive) | 0.438 (inactive)
Cc1cnc(N2CCN[C@@H](Cc3ccccc3)C2)nc1Oc1ccc(-n2ccnc2)cc1 | 17.8 | 4 (active) | 4 (active) | 4 (active) | 0.3 (inactive) | 0.556 (active) | 1 (active)
O=C(c1ccc(NCCO)cc1)C1C[C@H]1c1ccc(Cl)cc1 (some centres undefined) | 93.3 | 0 (inactive) | 0 (inactive) | 0 (inactive) | 0.135 (inactive) | 0.278 (inactive) | 0.625 (active)
CC(C)C(NC(=O)Cc1cccc2ccccc12)C(=O)Nc1cccc(C#N)c1 (centres undefined) | 68.8 | 0 (inactive) | 0 (inactive) | 0 (inactive) | 0.15 (inactive) | 0.222 (inactive) | 0.333 (inactive)
CCS(=O)(=O)N(Cc1ccco1)Cc1cc2ccc(C)cc2nc1O | 55.5 | 0 (inactive) | 1 (inactive) | 0 (inactive) | 0.2 (inactive) | 0.333 (inactive) | 0.5 (active)
Cc1cc(NC(=O)c2ccc(Oc3ccc(Cl)cc3O)o2)no1 | 99.6 | 0 (inactive) | 0 (inactive) | 0 (inactive) | 0.1 (inactive) | < 0 (inactive) | 0.111 (inactive)
Cc1ccc2cc(C3NC(=O)c4ccccc4N3)c(Cl)nc2c1 (centres undefined) | 99 | 0 (inactive) | 0 (inactive) | 1 (inactive) | 0.05 (inactive) | 0.0811 (inactive) | 0.111 (inactive)

SMILES | XTT viability [1] [%] | phenotypic severity score ([2]; 24 h) | phenotypic severity score ([2]; 48 h) | phenotypic severity score ([2]; 72 h) | drug effect ([3]; 24 h) | drug effect ([3]; 48 h) | drug effect ([3]; 72 h)
Cc1nnc(NC(=O)c2cn(-c3ccccc3)nc2-c2ccccc2C)o1 | 56.8 | 1 (inactive) | 1 (inactive) | 1 (inactive) | < 0 (inactive) | 0.0811 (inactive) | 0.111 (inactive)
O=C(Nc1ccc(C(F)(F)F)c(C(F)(F)F)c1)c1cc(Cl)ccc1O | 35.4 | 4 (active) | 4 (active) | 4 (active) | 1 (active) | 1 (active) | 1 (active)
Cc1ccc2oc(-c3cc(NC(=O)Cc4ccccc4)ccc3Cl)nc2c1 | 109 | 1 (inactive) | 0 (inactive) | 0 (inactive) | 0.227 (inactive) | 0.25 (inactive) | 0.236 (inactive)
CN1CCC(NCc2cccc(-c3ccc(S(=O)(=O)NCc4ccccc4)cc3)c2)CC1 | 19.2 | 0 (inactive) | 2 (active) | 4 (active) | 0.6 (active) | 0.784 (active) | 0.939 (active)
Clc1cccc(CO[C@H]2CCc3ccccc3[C@@H]2n2ccnn2)c1 | 80.7 | 3 (active) | 4 (active) | 4 (active) | < 0 (inactive) | 0.1 (inactive) | 0.158 (inactive)
CCCn1c(CNc2ccccc2O)nc2ccccc21 | 337 | 0 (inactive) | 0 (inactive) | 0 (inactive) | 0.136 (inactive) | 0.2 (inactive) | 0.182 (inactive)
Nc1ncnc2c1c(Cc1cccc3ccccc13)nn2CC1CCNCC1 | 96.2 | 0 (inactive) | 0 (inactive) | 0 (inactive) | < 0 (inactive) | < 0 (inactive) | < 0 (inactive)
COc1cc(C(F)(F)F)nc2ccc(C)c(N)c12 | 79.3 | 0 (inactive) | 0 (inactive) | 0 (inactive) | 0.136 (inactive) | 0.05 (inactive) | 0.0526 (inactive)
CNC1C(OC2C(OC3C(O)C(O)C(NC(=N)N)C(O)C3NC(=N)N)OC(C)C2(O)C=O)OC(CO)C(O)C1O (centres undefined) | 93 | 0 (inactive) | 0 (inactive) | 0 (inactive) | 0.182 (inactive) | 0.1 (inactive) | 0.0727 (inactive)
N#Cc1ccc(-c2ccc(OCC(N)=O)cc2)cc1 | 73.9 | 0 (inactive) | 1 (inactive) | 0 (inactive) | 0.182 (inactive) | 0.2 (inactive) | 0.127 (inactive)
COc1cc(-c2cc(-c3ccc(S(C)(=O)=O)cc3)cnc2N)ccc1O | 139 | 2 (active) | 1 (inactive) | 1 (inactive) | 0.1 (inactive) | 0.189 (inactive) | 0.152 (inactive)
Cc1cc(C)n2nc(C(=O)Nc3cc(C(F)(F)F)ccc3N3CCOCC3)nc2n1 | 73.3 | 0 (inactive) | 0 (inactive) | 0 (inactive) | 0.05 (inactive) | 0.135 (inactive) | 0.222 (inactive)
COc1ccc(C2=NCCN2)cc1-c1cn(-c2cccc(C3=NCCN3)c2)nn1 | 85.9 | 0 (inactive) | 0 (inactive) | 0 (inactive) | 0.1 (inactive) | 0.111 (inactive) | 0.25 (inactive)
Cc1ccc(C(=O)Nc2ccc(S(=O)(=O)O)c3cc(S(=O)(=O)O)cc(S(=O)(=O)O)c23)cc1NC(=O)c1cccc(NC(=O)Nc2cccc(C(=O)Nc3cc(C(=O)Nc4ccc(S(=O)(=O)O)c5cc(S(=O)(=O)O)cc(S(=O)(=O)O)c45)ccc3C)c2)c1 | 94.8 | 0 (inactive) | 0 (inactive) | 0 (inactive) | 0.15 (inactive) | 0.297 (inactive) | 0.389 (inactive)
COc1ccc(CN2CCOc3ccc(C(C)(O)CN(C)C)cc3C2)cc1C (centres undefined) | 120 | 0 (inactive) | 0 (inactive) | 1 (inactive) | 0.1 (inactive) | 0.0556 (inactive) | < 0 (inactive)
c1ccc(-c2nc(NC3CCCCC3)cc(C3CC3)n2)nc1 | 16.4 | 0 (inactive) | 0 (inactive) | 0 (inactive) | < 0 (inactive) | 0.0811 (inactive) | 0.152 (inactive)
OCCc1ccc(Nc2nccc(-c3nnc4ccccn34)n2)cc1 | 109 | 0 (inactive) | 1 (inactive) | 4 (active) | 0.2 (inactive) | 0.556 (active) | 0.562 (active)
O=C(NC1CCCCC1)N1CCN(Cc2ccc3c(c2)OCO3)CC1 | 88.6 | 0 (inactive) | 0 (inactive) | 0 (inactive) | 0.0455 (inactive) | 0.2 (inactive) | 0.127 (inactive)
CCC(NC(=O)c1ccccc1NC(=O)c1ccc(C)cc1)C(=O)OC (centres undefined) | 82.9 | 0 (inactive) | 1 (inactive) | 1 (inactive) | 0.2 (inactive) | 0.167 (inactive) | 0.25 (inactive)
CCc1ccccc1-n1c(C)cn2c3c(=O)n(C(C(=O)OC)C(C)C)c(=O)n(C)c3nc12 (centres undefined) | 108 | 1 (inactive) | 0 (inactive) | 0 (inactive) | 0.15 (inactive) | 0.405 (inactive) | 0.636 (active)
O=C(NCCc1ccn(-c2ccccc2)n1)C1CCCCC1 | 74.1 | 0 (inactive) | 0 (inactive) | 0 (inactive) | 0.136 (inactive) | < 0 (inactive) | 0.0526 (inactive)
